Assay in all cases: HT-SELEX; high values mean tight binding
What all share (conditions): protein: recombinant; vector His6-GST; dsDNA, one strand shown

Test [1] deals with T1, SALL4 ZFC4 WT (HT-SELEX) (Mus musculus, UniProt Q8BX22 870-940).
T1 sequence: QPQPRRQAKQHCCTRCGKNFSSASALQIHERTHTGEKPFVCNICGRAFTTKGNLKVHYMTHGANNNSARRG
Summed up: (§1)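 Binding signal is defined as the fold change of each canonical k-mer's read fraction versus the initial random library. Selections used 1 µg of purified recombinant mouse SALL4 zinc finger cluster 4 (residues 870–940) with library DNA (1.5 µg first cycle, 200 ng later) in 100 µl of 10 mM Tris–HCl pH 7.5, 50 mM NaCl, poly(dI-dC) and DTT, for 10 min at room temperature, followed by Ni2+ bead capture, washing and PCR. Up to 6 such cycles were run in triplicate before MiSeq sequencing and 6-mer scanning.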

In test [2] the target is T2, SALL4 ZFC4 R900W (HT-SELEX) (Mus musculus, UniProt Q8BX22 870-940, R900W).
T2 sequence: T1 sequence with R31W
Summed up: as §1

The target in test [3] is T3, SALL4 ZFC4 G921D (HT-SELEX) (Mus musculus, UniProt Q8BX22 870-940, G921D).
T3 sequence: T1 sequence with G52D
Summed up:
as §1

Positions count from the first letter of the chain named.

As for ACCTTC, the results for the binding signal in test [1], in test [2] and in test [3] were 0.842 ± 0.0201 fold-change vs cycle 0, 0.982 ± 0.0475 fold-change vs cycle 0 and 1 ± 0.0224 fold-change vs cycle 0, respectively.

Take CTTTTC: the binding signal in test [1] stood at 1.14 ± 0.0195 fold-change vs cycle 0; in test [2], 1.29 ± 0.0412 fold-change vs cycle 0; in test [3], 1.218 ± 0.00999 fold-change vs cycle 0.

Take AGGCAG: the binding signal in test [1] came to 0.306 ± 0.00652 fold-change vs cycle 0; in test [2], 0.366 ± 0.0295 fold-change vs cycle 0; in test [3], 0.484 ± 0.0834 fold-change vs cycle 0.

On to CGGTAC, for which the binding signal is 0.362 ± 0.0117 fold-change vs cycle 0 in test [1], 0.437 ± 0.0232 fold-change vs cycle 0 in test [2] and 0.552 ± 0.049 fold-change vs cycle 0 in test [3].

For the sequence CCGTTA, the binding signal came out at 0.746 ± 0.0254 fold-change vs cycle 0 in test [1], 0.832 ± 0.0409 fold-change vs cycle 0 in test [2] and 0.854 ± 0.0323 fold-change vs cycle 0 in test [3].

For GCTCTA, the binding signal in test [1] was determined as 0.572 ± 0.0244 fold-change vs cycle 0; in test [2] it was 0.686 ± 0.0351 fold-change vs cycle 0; in test [3] it was 0.788 ± 0.0186 fold-change vs cycle 0.

The record behind these values is PMC9838217, “Structure of SALL4 zinc finger domain reveals link between AT-rich DNA binding and Okihiro syndrome”.
